About 8,800 targets were measured; listed, in parts, are those with a hit and a random draw of the rest. About 0.5% of all pairs of compound and target were hits.
Compound: C1CN(CCC1(CC2=CC=C(C=C2)Cl)N)C3=NC=NC4=C3C=CN4
Assay: log2 fold change, soluble protein after heating vs DMSO (PISA); higher = thermal stabilisation; K562 lysate, 10 uM; active = over 0.2 and 3.5 SD of the protein, either way, in both replicates (recomputed)
Method in brief: (§1)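 Soluble protein was defined as the supernatant remaining after 21,000xg for 90 min, following pooling of heated aliquots and adjustment to 0.5% NP-40 at 4°C. Before that, crude K562 extract at 1 mg/mL protein in PBS pH 7.4 with 1 mM MgCl2 was treated with 10 μM compound for 30 min and heated for 3 min across 48°C-58°C. Quantification used TMTpro 16plex LC-MS/MS with channel sums equalised, and values are log-two fold changes in thermal stability relative to solvent controls from duplicates.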

Chain of UniProt Q6P4H8 (Q6P4H8 whole entry, looked up): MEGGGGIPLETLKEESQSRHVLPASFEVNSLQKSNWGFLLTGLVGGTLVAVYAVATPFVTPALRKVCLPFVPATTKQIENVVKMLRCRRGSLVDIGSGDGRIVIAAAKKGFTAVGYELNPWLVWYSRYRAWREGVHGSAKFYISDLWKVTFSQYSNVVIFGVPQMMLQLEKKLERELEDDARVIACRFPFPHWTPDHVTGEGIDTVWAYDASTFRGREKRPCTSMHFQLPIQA
Chain of UniProt Q6ZU80 (Q6ZU80 whole entry, looked up): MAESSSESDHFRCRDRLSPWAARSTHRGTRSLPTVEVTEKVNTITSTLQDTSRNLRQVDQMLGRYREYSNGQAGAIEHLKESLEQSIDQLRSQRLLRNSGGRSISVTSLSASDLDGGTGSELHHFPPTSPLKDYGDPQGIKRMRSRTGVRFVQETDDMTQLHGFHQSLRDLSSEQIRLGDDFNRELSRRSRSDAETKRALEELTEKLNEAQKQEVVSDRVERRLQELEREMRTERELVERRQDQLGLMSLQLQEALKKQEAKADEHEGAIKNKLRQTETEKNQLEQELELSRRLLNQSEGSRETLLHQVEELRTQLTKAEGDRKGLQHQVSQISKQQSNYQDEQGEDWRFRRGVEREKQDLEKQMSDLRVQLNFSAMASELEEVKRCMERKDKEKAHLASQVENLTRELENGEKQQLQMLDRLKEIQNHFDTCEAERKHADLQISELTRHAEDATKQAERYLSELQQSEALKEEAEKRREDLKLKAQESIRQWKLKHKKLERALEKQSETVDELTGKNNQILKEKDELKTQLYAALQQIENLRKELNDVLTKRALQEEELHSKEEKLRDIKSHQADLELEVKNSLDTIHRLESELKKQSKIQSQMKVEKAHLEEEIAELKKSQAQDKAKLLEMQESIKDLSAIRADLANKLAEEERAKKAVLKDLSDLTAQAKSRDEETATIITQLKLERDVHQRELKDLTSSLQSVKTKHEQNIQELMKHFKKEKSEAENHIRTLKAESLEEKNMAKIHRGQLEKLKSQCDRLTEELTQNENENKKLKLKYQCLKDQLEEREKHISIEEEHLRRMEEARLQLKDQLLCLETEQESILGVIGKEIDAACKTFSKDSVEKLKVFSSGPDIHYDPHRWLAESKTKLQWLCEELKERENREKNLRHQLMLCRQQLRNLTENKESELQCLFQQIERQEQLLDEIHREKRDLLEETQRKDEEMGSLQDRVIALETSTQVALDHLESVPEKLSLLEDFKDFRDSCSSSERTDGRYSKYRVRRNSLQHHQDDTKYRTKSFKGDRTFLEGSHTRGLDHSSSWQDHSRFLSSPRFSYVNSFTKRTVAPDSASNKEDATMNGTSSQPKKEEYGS
Chain of UniProt Q9BUK0 (Q9BUK0 whole entry, looked up): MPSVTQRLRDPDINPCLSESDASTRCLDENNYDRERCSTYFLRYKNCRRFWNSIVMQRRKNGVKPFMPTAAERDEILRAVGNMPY
Chain of UniProt Q9BRD0 (Q9BRD0 whole entry, looked up): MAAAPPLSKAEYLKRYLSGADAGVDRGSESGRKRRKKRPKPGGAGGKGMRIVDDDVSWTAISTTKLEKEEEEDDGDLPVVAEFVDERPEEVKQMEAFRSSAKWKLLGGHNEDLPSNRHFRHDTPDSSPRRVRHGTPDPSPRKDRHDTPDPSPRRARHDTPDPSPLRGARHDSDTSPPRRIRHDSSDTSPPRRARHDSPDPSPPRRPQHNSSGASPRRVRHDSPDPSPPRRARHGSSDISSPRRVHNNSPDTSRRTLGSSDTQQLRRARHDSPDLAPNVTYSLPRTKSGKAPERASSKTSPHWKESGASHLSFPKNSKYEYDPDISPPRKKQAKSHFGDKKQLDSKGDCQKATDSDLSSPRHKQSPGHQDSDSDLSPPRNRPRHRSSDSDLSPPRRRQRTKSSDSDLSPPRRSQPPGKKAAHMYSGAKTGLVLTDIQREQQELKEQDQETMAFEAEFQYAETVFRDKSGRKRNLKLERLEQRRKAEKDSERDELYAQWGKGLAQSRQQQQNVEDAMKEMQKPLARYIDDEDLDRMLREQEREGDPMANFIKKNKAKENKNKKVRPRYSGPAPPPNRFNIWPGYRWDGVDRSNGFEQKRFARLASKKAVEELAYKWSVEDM
Chain of UniProt Q6ZRI6 (Q6ZRI6 whole entry, looked up): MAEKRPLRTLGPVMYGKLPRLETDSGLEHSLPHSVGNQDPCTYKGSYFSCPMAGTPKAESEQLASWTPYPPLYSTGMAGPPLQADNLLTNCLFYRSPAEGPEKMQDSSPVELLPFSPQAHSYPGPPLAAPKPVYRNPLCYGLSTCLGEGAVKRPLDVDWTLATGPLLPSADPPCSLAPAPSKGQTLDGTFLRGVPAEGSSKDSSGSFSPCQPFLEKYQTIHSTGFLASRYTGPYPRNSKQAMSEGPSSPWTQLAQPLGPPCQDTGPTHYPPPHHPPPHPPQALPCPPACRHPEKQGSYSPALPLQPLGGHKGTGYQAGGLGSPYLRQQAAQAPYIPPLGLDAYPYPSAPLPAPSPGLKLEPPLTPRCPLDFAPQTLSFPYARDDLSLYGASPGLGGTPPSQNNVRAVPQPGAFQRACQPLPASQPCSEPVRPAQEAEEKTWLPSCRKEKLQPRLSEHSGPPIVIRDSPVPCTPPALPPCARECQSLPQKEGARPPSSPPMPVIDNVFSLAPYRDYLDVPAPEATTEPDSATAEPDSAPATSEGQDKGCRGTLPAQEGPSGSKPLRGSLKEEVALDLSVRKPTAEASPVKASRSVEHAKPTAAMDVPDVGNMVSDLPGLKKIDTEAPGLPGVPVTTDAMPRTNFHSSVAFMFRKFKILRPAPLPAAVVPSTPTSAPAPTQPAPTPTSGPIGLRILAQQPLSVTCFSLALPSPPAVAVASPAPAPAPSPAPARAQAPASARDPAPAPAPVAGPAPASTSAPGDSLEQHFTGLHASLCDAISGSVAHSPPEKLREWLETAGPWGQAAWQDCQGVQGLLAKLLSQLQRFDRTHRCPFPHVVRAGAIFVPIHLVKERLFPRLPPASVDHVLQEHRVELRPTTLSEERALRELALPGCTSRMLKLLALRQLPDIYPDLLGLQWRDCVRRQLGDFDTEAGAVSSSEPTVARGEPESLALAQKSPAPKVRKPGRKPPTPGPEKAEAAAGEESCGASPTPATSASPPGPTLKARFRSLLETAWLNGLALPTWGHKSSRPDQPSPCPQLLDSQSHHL
Chain of UniProt P55210 (P55210 whole entry, looked up): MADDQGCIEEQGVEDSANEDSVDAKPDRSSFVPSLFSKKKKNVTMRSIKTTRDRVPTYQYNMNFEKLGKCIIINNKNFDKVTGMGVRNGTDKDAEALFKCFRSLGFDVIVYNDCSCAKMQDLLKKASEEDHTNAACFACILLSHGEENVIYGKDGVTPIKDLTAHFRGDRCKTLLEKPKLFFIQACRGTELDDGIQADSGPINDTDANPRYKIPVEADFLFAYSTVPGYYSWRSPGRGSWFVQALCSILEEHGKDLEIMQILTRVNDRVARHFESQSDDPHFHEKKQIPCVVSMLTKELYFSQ
Chain of UniProt Q12983 (Q12983 whole entry, looked up): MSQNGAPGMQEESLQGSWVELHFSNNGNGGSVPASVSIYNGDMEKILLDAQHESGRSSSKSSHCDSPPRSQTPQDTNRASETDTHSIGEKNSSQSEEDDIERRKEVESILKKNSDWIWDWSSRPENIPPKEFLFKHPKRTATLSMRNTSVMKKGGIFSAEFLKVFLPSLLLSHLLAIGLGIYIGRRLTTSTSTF
Chain of UniProt P25440 (P25440 whole entry, looked up): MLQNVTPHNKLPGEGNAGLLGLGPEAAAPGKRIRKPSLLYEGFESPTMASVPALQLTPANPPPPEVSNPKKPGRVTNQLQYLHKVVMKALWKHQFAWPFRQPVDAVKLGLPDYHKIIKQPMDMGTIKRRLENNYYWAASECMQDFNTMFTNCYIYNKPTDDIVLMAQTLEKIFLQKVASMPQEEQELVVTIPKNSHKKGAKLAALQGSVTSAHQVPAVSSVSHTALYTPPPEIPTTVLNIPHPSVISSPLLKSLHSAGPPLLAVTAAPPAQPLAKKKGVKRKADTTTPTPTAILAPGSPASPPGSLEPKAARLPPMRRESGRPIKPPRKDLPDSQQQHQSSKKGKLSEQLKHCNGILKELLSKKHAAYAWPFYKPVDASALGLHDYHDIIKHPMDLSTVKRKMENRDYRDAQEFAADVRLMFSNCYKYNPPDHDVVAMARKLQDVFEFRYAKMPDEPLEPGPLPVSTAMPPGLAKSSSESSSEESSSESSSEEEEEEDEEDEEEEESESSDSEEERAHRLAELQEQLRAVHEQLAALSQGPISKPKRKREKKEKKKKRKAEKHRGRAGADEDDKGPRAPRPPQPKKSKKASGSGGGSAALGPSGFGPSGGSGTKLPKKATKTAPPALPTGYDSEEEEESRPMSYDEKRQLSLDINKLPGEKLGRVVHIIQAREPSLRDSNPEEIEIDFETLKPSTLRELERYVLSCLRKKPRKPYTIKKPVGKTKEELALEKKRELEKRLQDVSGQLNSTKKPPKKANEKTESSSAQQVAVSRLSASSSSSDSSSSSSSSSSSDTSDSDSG
Chain of UniProt Q8IYX8 (Q8IYX8 whole entry, looked up): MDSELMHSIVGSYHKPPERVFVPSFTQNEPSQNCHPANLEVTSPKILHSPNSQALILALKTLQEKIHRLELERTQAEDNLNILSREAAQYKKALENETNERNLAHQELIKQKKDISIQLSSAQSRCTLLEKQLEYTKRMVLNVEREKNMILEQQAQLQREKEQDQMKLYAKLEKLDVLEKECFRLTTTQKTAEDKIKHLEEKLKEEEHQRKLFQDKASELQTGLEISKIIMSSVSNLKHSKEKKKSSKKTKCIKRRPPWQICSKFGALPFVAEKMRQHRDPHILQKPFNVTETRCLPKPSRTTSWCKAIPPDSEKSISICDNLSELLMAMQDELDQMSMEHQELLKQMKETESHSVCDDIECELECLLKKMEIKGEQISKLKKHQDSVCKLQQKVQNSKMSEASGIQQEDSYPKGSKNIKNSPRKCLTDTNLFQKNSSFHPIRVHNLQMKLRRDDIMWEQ
Chain of UniProt P0DMB2 (P0DMB2 whole entry, looked up): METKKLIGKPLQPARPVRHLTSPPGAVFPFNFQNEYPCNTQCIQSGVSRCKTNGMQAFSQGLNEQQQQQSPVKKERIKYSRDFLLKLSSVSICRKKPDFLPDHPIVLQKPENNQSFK

log2 fold change, inactive:
CDK2 (UniProt P24941) 0.004
BAHCC1 (UniProt Q9P281) -0.11
ATG4D (UniProt Q86TL0) -0.074
CASP7 isoform 3 (UniProt P55210) 0.098
BRD2 isoform 2 (UniProt P25440) -0.114
C15orf39 (UniProt Q6ZRI6) -0.009
CCND3 (UniProt P30281) 0.116
CEP128 (UniProt Q6ZU80) -0.015
CHCHD7 isoform 4 (UniProt Q9BUK0) 0.072
C9orf72 (UniProt Q96LT7) -0.068
CHD4, A0A2R8Y521 0.261
CENPV (UniProt Q7Z7K6) 0.012
BUD13 (UniProt Q9BRD0) -0.162
CAD (UniProt H7BZB3) -0.007
BRAF, A0A2R8Y8E0 -0.045
ATPSCKMT (UniProt Q6P4H8) -0.006
BNIP3 (UniProt Q12983) 0.02
CEP57L1 (UniProt Q8IYX8) 0.101
CDKL5 (UniProt O76039) 0.085
CCDC130 (UniProt P13994) -0.016
CEP295 isoform 3 (UniProt Q9C0D2) 0.111

Compound: C1COCCN1CCN2C3=CC=CC=C3N=C2NC(=O)C4=CC(=CC=C4)[N+](=O)[O-] [IRAK-1-4 Inhibitor I]
Assay: as above
Method in brief: as §1

log2 fold change, inactive:
CDK2 (UniProt P24941) 0.014
ATG4D (UniProt Q86TL0) -0.142
CASP7 isoform 3 (UniProt P55210) 0.241
BRD2 isoform 2 (UniProt P25440) 0.003
C15orf39 (UniProt Q6ZRI6) 0.034
CHD9 (UniProt Q3L8U1) 0.016
CCND3 (UniProt P30281) 0.033
CEP128 (UniProt Q6ZU80) -0.212
CHCHD7 isoform 4 (UniProt Q9BUK0) -0.025
C9orf72 (UniProt Q96LT7) -0.042
C8orf88 (UniProt P0DMB2) -0.013
CAPNS1 (UniProt K7ES78) -0.09
BICRA (UniProt Q9NZM4) 0.115
CHD4, A0A2R8Y521 0.178
CDK11A (UniProt Q9UQ88) -0.009
CENPV (UniProt Q7Z7K6) 0.013
CDC25A (UniProt P30304) 0.052
BUD13 (UniProt Q9BRD0) -0.066
CASC1 (UniProt Q6TDU7) 0.179
ATPSCKMT (UniProt Q6P4H8) -0.046
BNIP3 (UniProt Q12983) 0.057
CEP57L1 (UniProt Q8IYX8) 0.35
CCDC130 (UniProt P13994) 0.025
CEP295 isoform 3 (UniProt Q9C0D2) -0.143
CDC14A isoform 2 (UniProt Q9UNH5) -0.102
B3GALT6 (UniProt Q96L58) -0.049
